Active and inactive are the calls of the source. The calls were made as follows: active = hit-call score of the fitted dose curve at least 0.9, where 1 is the maximum; inactive = score below 0.9.
Assays:
[1] = read-out: Tissue Factor, F3 (gene 2152); experiment: BSK_CASM3C_TissueFactor: BioMAP Diversity Plus: CASM3C Assay for Tissue Factor Biomarker Activity (AID 2283052); details: primary human coronary artery smooth muscle cells; actives raise or lower the signal;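 also: cell surface tissue factor protein level read by ELISA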
[2] = read-out: Interferon-gamma inducible Protein 10 (IP10), CXCL10 (gene 3627); experiment: BSK_hDFCGF_IP10: BioMAP Diversity Plus: hDFCGF Assay for Interferon-gamma inducible Protein 10 (IP10) Biomarker Activity (AID 2283053); details: primary human foreskin fibroblasts; actives raise or lower the signal
In short: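 Cells: human dermal foreskin fibroblasts. Exposure: 24 h post-dosing. Detection: IP-10 ELISA, with values expressed against DMSO controls and fitted in both directions.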

[3] = read-out: Urokinase-type plasminogen activator receptor (uPAR), PLAUR (gene 5329); experiment: BSK_CASM3C_uPAR: BioMAP Diversity Plus: CASM3C Assay for Urokinase-type plasminogen activator receptor (uPAR) Biomarker Activity (AID 2283054); details: primary human coronary artery smooth muscle cells; actives raise or lower the signal;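 also: cell-surface uPAR protein level quantified by ELISA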
[4] = read-out: Vascular cell adhesion molecule 1 (VCAM1), VCAM1 (gene 7412); experiment: BSK_CASM3C_VCAM1: BioMAP Diversity Plus: CASM3C Assay for Vascular cell adhesion molecule 1 (VCAM1) Biomarker Activity (AID 2283055); details: primary human coronary artery smooth muscle cells; actives raise or lower the signal;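 also: VCAM-1 protein level quantified by ELISA on the cells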
[5] = read-out: Collagen III, COL3A1 (gene 1281); experiment: BSK_hDFCGF_CollagenIII: BioMAP Diversity Plus: hDFCGF Assay for Collagen III Biomarker Activity (AID 2283056); details: primary human foreskin fibroblasts; actives raise or lower the signal
In short: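 ELISA read-out of collagen III from human skin fibroblast cultures sampled 24 h post-dosing. Values were derived by bidirectional fitting relative to the DMSO vehicle control.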

[6] = read-out: Epidermal growth factor receptor (EGFR), EGFR (gene 1956); experiment: BSK_hDFCGF_EGFR: BioMAP Diversity Plus: hDFCGF Assay for Epidermal growth factor receptor (EGFR) Biomarker Activity (AID 2283057); details: primary human foreskin fibroblasts; actives raise or lower the signal
In short: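 Dosing human primary skin fibroblasts, then measuring surface EGFR by ELISA at 24 h, gives the endpoint; gains and losses relative to DMSO were fitted in both directions.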

[7] = read-out: Interleukin-8 (IL8), CXCL8 (gene 3576); experiment: BSK_hDFCGF_IL8: BioMAP Diversity Plus: hDFCGF Assay for Interleukin-8 (IL8) Biomarker Activity (AID 2283058); details: primary human foreskin fibroblasts; actives raise or lower the signal
In short: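 Cells used are human skin primary fibroblasts. Chemical is added, cultures run 24 h, then IL-8 is quantified by ELISA, and gain or loss versus DMSO control is fitted in both directions.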

[8] = BSK_hDFCGF_Proliferation: Cell Proliferation Assessment in the BioMAP Diversity Plus: hDFCGF Assay (AID 2283059); details: primary human foreskin fibroblasts;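 also: curves fitted for both rise and fall of signal versus DMSO baseline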
In short: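 Sub-confluent human foreskin fibroblast cultures receive test chemical […]. Relative cell number is quantified by sulforhodamine B staining (0.1%, after 10% TCA fixation) at 560 nm, with bidirectional fitting referenced to DMSO.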

[9] = read-out: Macrophage colony-stimulating factor (MCSF), CSF1 (gene 1435); experiment: BSK_hDFCGF_MCSF: BioMAP Diversity Plus: hDFCGF Assay for Macrophage colony-stimulating factor (MCSF) Biomarker Activity (AID 2283060); details: primary human foreskin fibroblasts; actives raise or lower the signal
In short: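 Primary human foreskin fibroblasts dosed with chemical; 24 h later, M-CSF quantified by ELISA; curves fitted in both directions vs DMSO negative control.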

[10] = BSK_hDFCGF_SRB: Viability Assessment in the BioMAP Diversity Plus: hDFCGF Assay (AID 2283061); details: primary human foreskin fibroblasts;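 also: cells exposed to compound for 24 h before the read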
In short: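 Readout is SRB absorbance at 560 nm, reflecting total protein in parallel cultures of human foreskin fibroblasts harvested 24 h after chemical dosing. Activity was fitted bidirectionally relative to DMSO.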

Measured: AC50

[Cl][Sn]([c]1ccccc1)([c]1ccccc1)[c]1ccccc1
inactive: [6]
active: [1] 1.37 µM | [2] 0.0861 µM | [3] 0.351 µM | [4] 0.396 µM | [5] 0.5 µM | [7] 0.123 µM | [8] 0.0542 µM | [9] 0.166 µM | [10] 0.233 µM

CCC(C)(C#N)N=NC(C)(C#N)CC (stereo not drawn)
inactive: all assays above

CCOP(=S)(OCC)SCS(=O)(=O)C(C)(C)C
inactive: all assays above

Cc1cccc(OP(=O)(Oc2cccc(C)c2)Oc2cccc(C)c2)c1
active: [9] 4.78 µM
inactive: all other assays above

C=CC(Cl)CCl (stereo not drawn)
active: [4] 0.921 µM | [8] 20.4 µM
inactive: all other assays above

CCCCCCCCCCCCc1cccc(S(=O)(=O)O)c1
active: [2] 12.7 µM | [5] 16.2 µM | [6] 11.8 µM | [8] 8.86 µM | [9] 12.5 µM | [10] 18.1 µM
inactive: [1] | [3] | [4]

Oc1c(Br)cc(Br)cc1Br
active: [5] 12.1 µM
not listed: [8]
inactive: all other assays above

c1ccc(-c2cccc(-c3ccccc3)c2)cc1
active: [2] 29.5 µM | [5] 11.7 µM | [8] 11 µM | [9] 20 µM | [10] 12.2 µM
inactive: all other assays above

OC(Cc1ccccc1Cl)(Cn1[nH]cnc1=S)C1(Cl)CC1 (stereo not drawn)
inactive: [6] | [7] | [10]
active: [1] 15.3 µM | [2] 29.5 µM | [3] 32.5 µM | [4] 36.3 µM | [5] 9.86 µM | [8] 35.2 µM | [9] 15 µM

CC(C=O)Cc1ccc2c(c1)OCO2 (stereo not drawn)
inactive: all assays above

Cc1cc(C)cc(C)c1
inactive: all assays above

CC(C)(C)c1cc([N+](=O)[O-])cc(C(C)(C)C)c1O
active: [3] 11.8 µM
inactive: all other assays above

O=C(O)C1(c2ccc3c(c2)OC[C@H](Cc2ccc(-c4ccccc4)cc2)[C@H]3O)CCCC1
active: [2] 7.31 µM | [3] 28 µM | [4] 20 µM | [5] 4.51 µM | [6] 5.5 µM | [7] 14.7 µM | [8] 6.62 µM | [9] 8.18 µM | [10] 7.76 µM
inactive: [1]

CCOP(=S)(OCC)OP(=S)(OCC)OCC
active: [2] 29.6 µM | [4] 20 µM | [8] 23.2 µM
inactive: all other assays above

CC(C)N(C(=O)CCl)c1ccccc1
active: [1] 20 µM | [2] 3.13 µM | [3] 11 µM | [4] 4.39 µM | [5] 1.69 µM | [7] 13.3 µM | [8] 2.45 µM | [9] 6.59 µM | [10] 3.03 µM
inactive: [6]

CC(C)(C)c1ccccc1O
inactive: all assays above

CCOC(=O)C(SP(=S)(OC)OC)c1ccccc1 (stereo not drawn)
active: [1] 3.97 µM | [4] 20 µM | [5] 10.2 µM | [8] 26.4 µM | [9] 7.09 µM
inactive: all other assays above
